High-throughput results as filed in PubChem BioAssay.
In the library only some 28% were active in any assay of this set; here they are far more common.
CYP2C9 inhib: blockers of cytochrome P450 2C9 activity – biochemical, luminescence, ADME assay, primary screen; P11712; CYP2C9 Supersomes, luciferin-H conversion; inhibition, % at 5 µM; 96,000 tested, 20% active;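 active = blocking of liver enzyme CYP2C9 beyond about 50% at 5 µM, limit read from the data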
Target sequence (P11712 whole entry, looked up): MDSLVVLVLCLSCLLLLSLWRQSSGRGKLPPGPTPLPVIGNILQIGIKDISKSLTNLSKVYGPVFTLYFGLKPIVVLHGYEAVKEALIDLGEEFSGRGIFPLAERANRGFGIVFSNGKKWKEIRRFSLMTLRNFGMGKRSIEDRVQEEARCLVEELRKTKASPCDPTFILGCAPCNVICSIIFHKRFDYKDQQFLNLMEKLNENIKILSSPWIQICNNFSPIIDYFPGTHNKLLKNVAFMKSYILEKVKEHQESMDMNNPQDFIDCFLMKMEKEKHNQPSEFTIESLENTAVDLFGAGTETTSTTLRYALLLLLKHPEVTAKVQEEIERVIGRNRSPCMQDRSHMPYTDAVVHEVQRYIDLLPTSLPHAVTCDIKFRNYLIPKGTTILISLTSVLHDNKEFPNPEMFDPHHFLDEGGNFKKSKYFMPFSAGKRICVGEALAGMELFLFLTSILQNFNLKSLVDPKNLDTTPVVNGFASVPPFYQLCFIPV
CYP2C19 inhib: blockers of cytochrome P450 2C19 activity – biochemical, luminescence, ADME assay, primary screen; 96,000 tested, 21% active; inhibition, % at 5 µM; CYP2C19 Supersomes, luciferin-H EGE luminescence, 30 min;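 active = CYP2C19 inhibition above a set limit at 5 µM in the primary screen, cut at about 50% in these data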;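 also: plate controls were negative control wells for no effect and 2.5 mM tranylcypromine positive control for full effect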
Mac1 fbg enh: enhancers of CD11b/CD18 adhesion to fibrinogen, primary screen, K562 cells, luminescence | Integrin beta-2 (Homo sapiens) + Integrin alpha-M (Homo sapiens), P05107+P11215 | ATPlite luminescence | activation, % at 10 µM | 93,000 tested, 0.07% active | AID 1499, 2009;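 active = 10 µM primary screen giving 50% or more activity, confirmed by 40% or more on retest at that dose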
CYP2C9 activ: human CYP2C9 activators, primary screen, biochemical, luminescence | recombinant CYP2C9, luciferin-H conversion; active compounds read high; factor 1 = untreated enzyme, 0 = blocked | activation factor at 5 µM | 96,000 tested, 1.4% active;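 active = activation factor of 2 or more for CYP2C9 at a 5 µM dose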;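 also: 0 = sulfaphenazole-blocked wells and 1 = vehicle-only wells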
CD11b adhes inh: inhibitors of CD11b/CD18 adhesion to fibrinogen, primary screen, K562 cells, luminescence | AID 1497, 2009 | inhibition, % at 10 µM | ATPlite luminescence; Mn2+ added to activate the integrin | 93,000 tested, 0.54% active | Integrin beta-2 (Homo sapiens) + Integrin alpha-M (Homo sapiens), P05107+P11215;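 active = primary inhibition of 50% or more at 10 µM, then 40% or more on retest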
CYP2C19 act: human CYP2C19 activators, primary screen, biochemical, luminescence; recombinant CYP2C19, luciferin-H EGE luminescence; active compounds read high; 0 = fully inhibited enzyme, 1 = untreated enzyme; 96,000 tested, under 10 active; activation factor at 5 µM; AID 1025, 2008;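 active = activation factor of at least 2 at 5 µM in the primary screen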;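 also: 0 = wells with 2.5 mM tranylcypromine and 1 = vehicle-only wells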
* marks the source's active call; other numbers are inactive results; · = not tested or not shown.

SMILES | CYP2C9 inhib | CYP2C19 inhib | Mac1 fbg enh | CYP2C9 activ | CD11b adhes inh | CYP2C19 act
Cc1nn(-c2ccc(F)cc2)c(Cl)c1/C=C(\CC(=O)O)c1nc2ccccc2s1 | 17.3 | -12.1 | · | 0.8 | · | 1.1
Cc1ccc(NCN2C(=O)C3C4C=CC(C4)C3C2=O)cc1 (configuration not stated) | -6.7 | 8.2 | -1.3 | 1.1 | -8.3 | 0.9
CCOc1ccc(-n2c(SCC(=O)Nc3cc(C)on3)nnc2-c2c[nH]c3ccccc23)cc1 | 39.9 | 14.3 | -7.0 | 0.6 | 7.0 | 0.9
O=C(Nc1nccs1)Oc1ccccc1 | 25.0 | 8.8 | -0.9 | 0.8 | -3.5 | 0.9
Cc1cc2ccccc2n1CCNC(=O)c1ccc(S(=O)(=O)N2CCCCC2)cc1 | 90.1* | 33.8 | 7.8 | 0.1 | 27.2 | 0.7
COc1ccc(CCNC(=O)CSc2ccc(-c3ccccc3)nn2)cc1 | · | · | 2.7 | · | -9.2 | ·
CSc1nc(-c2ccco2)nn1C(=O)c1cccs1 | 88.3* | 38.4 | -6.2 | 0.1 | 8.8 | 0.6
COC(=O)C1CSC(C(=O)OC)N1C(=O)Nc1ccc(Cl)cc1 (configuration not stated) | 12.4 | 69.4* | · | 0.9 | · | 0.3
CCOC(=O)N1CCN(C(=S)Nc2cccc(C)c2)CC1 | -6.2 | 33.9 | · | 1.1 | · | 0.7
CCOc1ccc(C(=O)Nc2cccc(-c3cc4ccccc4oc3=O)c2)cc1[N+](=O)[O-] | 65.2* | 81.5* | · | 0.3 | · | 0.2
COc1ccc(NC(=O)C2C(=O)N(C)C3(C)CC2c2ccccc2O3)cc1 (configuration not stated) | 14.4 | 2.2 | -2.4 | 0.9 | -4.0 | 1
CC(=O)n1nc(-c2ccccc2)nc1NCc1ccc(F)cc1 | 21.5 | 16.2 | -3.8 | 0.8 | -1.2 | 0.8
Cc1ccc(Nc2nc(N3CCN(C)CC3)nc(N)c2[N+](=O)[O-])cc1C | · | · | 20.4 | · | 13.9 | ·
N#Cc1c(N)nc2c(c1-c1ccc3c(c1)OCO3)CCCCCC2 | 15.1 | 34.8 | -4.2 | 0.8 | -7.7 | 0.7
COCCn1c(CN(C)Cc2ccccc2)nc2c1c(=O)n(C)c(=O)n2C | 46.8 | 11.3 | 2.1 | 0.5 | 0.3 | 0.9
CCOc1cccc(C(=O)Nc2ccc3oc(Cc4ccc(Cl)cc4)nc3c2)c1 | 58.2* | 46.7 | -6.6 | 0.4 | 89.7 | 0.5
COc1ccc(N(C(=O)c2ccccc2OC(C)=O)C(C)C2CC2)cc1 (configuration not stated) | 31.7 | 44.5 | -0.4 | 0.7 | -3.3 | 0.6
COc1ccc(CCNc2cc(-c3ccccc3)nc3ncnn23)cc1 | 56.0* | 36.4 | · | 0.4 | · | 0.6
COc1cccc(NC(=O)CSc2nnc(C)s2)c1 | 15.2 | 25.9 | 4.3 | 0.8 | -8.7 | 0.7
c1ccc(-c2csc(Nc3ccc4c(c3)OCCO4)n2)cc1 | 16.1 | -5.9 | -7.4 | 0.8 | 31.0 | 1.1
Nc1nc(Nc2ccc(Cl)cc2Cl)nc(C(F)(F)F)n1 | 18.5 | 16.5 | 0.1 | 0.8 | 0.9 | 0.8
O=C(OCC(=O)N1CCN(C(=O)c2ccco2)CC1)c1cc(-c2cccc(Br)c2)nc2ccccc12 | 61.1* | -9.3 | -0.8 | 0.4 | -1.2 | 1.1
Cc1ccc(-n2nnnc2SCC(=O)Nc2cccc(NC(=O)c3ccco3)c2)cc1C | 18.6 | 50.1* | -1.3 | 0.8 | 4.9 | 0.5
CCC(=O)Nc1ccccc1C(=O)OCc1ccc(C(=O)c2ccccc2)cc1 | 61.8* | 42.5 | -8.0 | 0.4 | 3.8 | 0.6
Cc1nn(Cc2ccc(Cl)c(Cl)c2)c(C)c1NC(=O)c1cc(-c2ccc3c(c2)OCO3)on1 | 65.5* | 34.4 | 19.8 | 0.3 | 26.6 | 0.7
SMILES | CYP2C9 inhib | CYP2C19 inhib | Mac1 fbg enh | CYP2C9 activ | CD11b adhes inh | CYP2C19 act
CCn1c(=O)c(C(=O)NCCNCCO)c(O)c2ccccc21 | -26.5 | 24.7 | -1.9 | 1.3 | -17.9 | 0.8
Cc1ccc(Cn2nnc3c(=O)n(Cc4ccccc4C)cnc32)cc1 | -62.3 | 0.0 | 15.1 | 1.6 | -5.7 | 1
O=C(Cn1cnc2ccccc2c1=O)N1CCN(Cc2ccc3c(c2)OCO3)CC1 | 8.1 | -2.8 | -3.1 | 0.9 | 1.4 | 1
CC1CCc2c(sc(NC(=O)CSc3ncnc4c3cnn4-c3ccccc3Cl)c2C#N)C1 (configuration not stated) | 71.8* | 26.6 | · | 0.3 | · | 0.7
O=C(CSCc1ccc(Cl)cc1)NCc1ccc2c(c1)OCO2 | 99.8* | 31.6 | -6.1 | 0 | -3.4 | 0.7
CCOC(=O)c1c(N)n(CCOC(=O)c2cccs2)c2nc3ccccc3nc12 | 84.5* | 85.1* | -1.1 | 0.2 | -9.2 | 0.1
COC(=O)[C@H](Cc1ccccc1)NC(=O)NCC1CCCO1 (some centres not stated) | 5.2 | 3.3 | -0.2 | 0.9 | -9.5 | 1
Cc1cc(C#N)c(C)n1-c1cc(S(=O)(=O)N2CCOCC2)ccc1N1CCCC1 | 73.3* | 33.3 | 9.5 | 0.3 | 5.8 | 0.7
Cc1onc(-c2ccccc2Cl)c1C(=O)NCc1nc(-c2ccccc2)no1 | 41.1 | 66.9* | 5.5 | 0.6 | 13.8 | 0.3
CC1(C)Cc2c(c(-c3ccccc3)nc(N3CCCC3)c2C(N)=O)CO1 | -11.8 | -10.6 | 0.6 | 1.1 | 7.7 | 1.1
COc1ccc2c(Cl)c(C(=O)N/N=C/c3c(C)[nH]c4ccccc34)sc2c1 | · | · | 50.2 | · | -14.4 | ·
O=c1c2ccsc2ncn1Cc1ccc(Cl)cc1 | 54.0* | 61.2* | · | 0.5 | · | 0.4
N#Cc1c(N)nc(SCC(=O)NCc2ccc3c(c2)OCO3)c(C#N)c1-c1cccs1 | 74.2* | 26.3 | -1.3 | 0.3 | -12.5 | 0.7
CCOC(=O)C1CSC(CC(=O)Nc2ccc(Cl)cc2)C(=O)N1 (configuration not stated) | -102.5 | 42.3 | 3.2 | 2* | 7.4 | 0.6
COc1cccc(NCc2cc3c(C(C)(C)C)nn(-c4ccccc4)c3[nH]c2=O)c1 | 81.6* | 27.6 | -0.7 | 0.2 | 16.5 | 0.7
COc1ccc(C(=O)NC(Cc2ccccc2)c2ccc3c(c2)OCCCO3)cc1 (configuration not stated) | 56.7* | 21.3 | -2.1 | 0.4 | -6.0 | 0.8
O=C(CSc1ncn(-c2ccccc2)n1)Nc1nccs1 | 20.9 | 55.8* | 1.4 | 0.8 | -2.6 | 0.4
O=C1CCc2cc(S(=O)(=O)N3CCCC3C(=O)NC3CCCCCCC3)ccc2N1 (configuration not stated) | 80.7* | 19.6 | 1.8 | 0.2 | -6.8 | 0.8
COCCNc1oc(-c2ccc(C)cc2)nc1C#N | 86.2* | 85.5* | -0.8 | 0.1 | 6.6 | 0.1
O=S(=O)(NCc1cc(-c2ccccc2Cl)no1)c1ccccc1 | -139.8 | 91.6* | · | 2.4* | · | 0.1
Cc1cc(NCCO)c2cc(O)ccc2n1 | -11.4 | -10.2 | -2.6 | 1.1 | -3.2 | 1.1
Cc1c(C(=O)NCc2ccco2)sc2nc(-c3ccccc3)cn12 | 40.3 | 28.7 | -1.5 | 0.6 | -4.5 | 0.7
CS(=O)(=O)Nc1ccc(S(=O)(=O)Nc2nccs2)cc1 | 29.3 | -3.2 | 4.1 | 0.7 | -41.0 | 1
